Holding throughout (test): glycan array binding signal (z-score within array); higher = stronger binding
Settings in all cases: glycan notation: IUPAC condensed, linker removed

Test [1] addresses GlcNAc(b1-2)[GlcNAc(b1-4)]Man(a1-3)[GlcNAc(b1-4)][GlcNAc(b1-2)[GlcNAc(b1-6)]Man(a1-6)]Man(b1-4)GlcNAc(b1-4)[Fuc(a1-6)]GlcNAc. Summed up:
(§1)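 From the Consortium for Functional Glycomics database, 3228 arrays were curated, keeping only those whose protein sequence was available. Binding is given as a within-array Z-score averaged across arrays sharing a protein sequence and across linkers. Negative Z-scores can be read as non-binding.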

Test [2] has as its target GlcNAc(b1-2)[GlcNAc(b1-6)]Man(a1-6)[GlcNAc(b1-2)Man(a1-3)]Man(b1-4)GlcNAc(b1-4)[Fuc(a1-6)]GlcNAc. Summed up: as §1
For test [3], the target named is GlcNAc(b1-3)Gal(b1-4)GlcNAc(b1-3)Gal(b1-4)GlcNAc(b1-3)Gal(b1-4)GlcNAc(b1-3)Gal(b1-4)GlcNAc(b1-2)Man(a1-3)[GlcNAc(b1-3)Gal(b1-4)GlcNAc(b1-3)Gal(b1-4)GlcNAc(b1-3)Gal(b1-4)GlcNAc(b1-3)Gal(b1-4)GlcNAc(b1-2)Man(a1-6)]Man(b1-4)GlcNAc(b1-4)GlcNAc. Summed up: as §1
Test [4] concerns the target GlcNAc(b1-6)Gal(b1-4)GlcNAc. Summed up: as §1
Test [5] deals with Kdn(a2-3)Gal(b1-3)GalNAc. The method, boiled down: as §1
Test [6] has as its target MurNAc(b1-4)GlcNAc. The method, boiled down: as §1
For test [7], the target named is Neu5Ac(a2-3)Gal(b1-3)[GlcNAc(b1-6)]GalNAc. The method, boiled down: as §1
In test [8] the target is Neu5Ac(a2-3)Gal(b1-4)GlcNAc(b1-2)[Neu5Ac(a2-3)Gal(b1-4)GlcNAc(b1-4)]Man(a1-3)[GlcNAc(b1-4)][Neu5Ac(a2-3)Gal(b1-4)GlcNAc(b1-2)[Neu5Ac(a2-3)Gal(b1-4)GlcNAc(b1-6)]Man(a1-6)]Man(b1-4)GlcNAc(b1-4)GlcNAc. The method, boiled down: as §1
Test [9] deals with Neu5Ac(a2-3)Gal(b1-4)GlcNAc(b1-2)[Neu5Ac(a2-3)Gal(b1-4)GlcNAc(b1-6)]Man(a1-6)[Neu5Ac(a2-3)Gal(b1-4)GlcNAc(b1-2)Man(a1-3)][GlcNAc(b1-4)]Man(b1-4)GlcNAc(b1-4)GlcNAc. The method, boiled down: as §1
Test [10] addresses Neu5Ac(a2-6)Gal(b1-4)GlcNAc(b1-2)Man. The method, boiled down: as §1
Test [11] addresses Neu5Ac(a2-6)Gal(b1-4)GlcNAc(b1-2)Man(a1-3)[GlcNAc(b1-4)][Neu5Ac(a2-6)Gal(b1-4)GlcNAc(b1-2)Man(a1-6)]Man(b1-4)GlcNAc(b1-4)GlcNAc. Summed up:
as §1

Test [12] deals with Neu5Ac(a2-6)Gal(b1-4)GlcNAc(b1-2)Man(a1-3)[Man(a1-6)]Man(b1-4)GlcNAc(b1-4)GlcNAc. Summed up:
as §1

Test [13] has as its target Neu5Ac(a2-6)Gal(b1-4)GlcNAc(b1-2)Man(a1-3)[Neu5Ac(a2-6)Gal(b1-4)GlcNAc(b1-2)Man(a1-6)]Man(b1-4)GlcNAc(b1-4)GlcNAc. Summed up: as §1
In test [14] the target is Neu5Ac(a2-6)Gal(b1-4)GlcNAc(b1-2)Man(a1-6)Man(b1-4)GlcNAc(b1-4)GlcNAc. The method, boiled down: as §1
Test [15] deals with Neu5Ac(a2-6)Gal(b1-4)GlcNAc(b1-2)Man(a1-6)[Man(a1-3)]Man(b1-4)GlcNAc(b1-4)GlcNAc. Summed up:
as §1

In test [16] the target is Neu5Ac(a2-6)Gal(b1-4)GlcNAc(b1-3)Gal(b1-4)GlcNAc(b1-3)[Neu5Ac(a2-6)Gal(b1-4)GlcNAc(b1-3)Gal(b1-4)GlcNAc(b1-6)]GalNAc. Summed up:
as §1

For test [17], the target named is Neu5Ac(a2-8)Neu5Ac(a2-3)Gal(b1-3)GalNAc(b1-4)[Neu5Ac(a2-3)]Gal(b1-4)Glc. The method, boiled down:
as §1

The sample as a whole holds a higher share of the strongest signals than the screen did.

B1: his-Lectin-24A (Drosophila melanogaster) (protein)
chain: MFRLSVLVLNLLLVSHEFSAGTAKIEIQPLPALCNGYCFPTLKPVMEYVAIHQDKWNTCTEILANEARKDQIQLNIQLDALKADVSNIKASQLSKDEKLDRMEREQFAMHESLETINRYLTVKLDRTKLQLEAIKNTMDYMKAQMDGYFSAINGVQCLQPGFEKIGDRYFYIEEDVELNWLDAQAKCRRMGGHLASIKTKQEFDAIVEKLDDSKSYFLGVNENTKTGDFVSAASGKSCLYHEWGPGEPHHNNDQERCVSILRKLMHVGNCTYEKRFICQYGI
As for B1, the “glycan array binding signal (z-score)” value in test [1] is 2.05; in test [2], 1.69; in test [3], 0.615; in test [4], 0.608; in test [5] it was 0.552; in test [6], -0.281. In addition, the “glycan array binding signal (z-score)” value in [7] is -0.036; in [8], 2.26; in test [9], -0.362; in test [10], -0.44; in test [11], -1.2; in [12], -0.737. In addition, the “glycan array binding signal (z-score)” value in test [13] is 0.078; in test [14], 1.27; in [15], 1.07; in [16] it was 0.118; in test [17], 2.87.

The values are drawn from the supplement of paper PMC8728848.
